Inconclusive results are not listed. Calls of active or inactive are those of the source. Unless noted, calls follow the shape of the dose curve; as a rule, active = well fitted curve in the direction sought with a large enough effect in the repeat runs; inconclusive = weak or mixed curves; inactive = no such curve, though single readings can be large; an effect the other way counts as inactive or inconclusive.
Experiments:
[1] = qHTS assay for small molecule agonists of the p53 signaling pathway (AID 651631; calls by dose curve; also: nearly all actives have a fitted effect of over 15% in size)
Method in brief: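 HCT-116 cells carrying a beta-lactamase reporter under p53 response elements were dosed with compound for 16 h at 37 °C. LiveBLAzer B/G FRET substrate was then added for 2 h at room temperature, and fluorescence intensity was read to detect pathway agonism.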

[2] = qHTS assay for small molecules that induce genotoxicity in human embryonic kidney cells expressing luciferase-tagged ATAD5 (AID 651632); also: nearly all actives have a fitted effect of over 15% in size
Method in brief: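 Genotoxicity read-out via ATAD5-luciferase: HEK293T cells, 16 hr compound incubation at 37C, Amplite detection.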

[3] = qHTS assay for small molecule agonists of the p53 signaling pathway - cell viability (AID 651633; calls by dose curve;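 also: p53RE-bla HCT reporter cells with a stable beta-lactamase p53 reporter; series mostly up to about 83 µM; nearly all actives have a fitted effect of over 30% in size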)
Method in brief: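 p53RE-bla cells, seeded at 4,000 per well and rested 5 h at 37 C/5% CO2, received compounds in DMSO for 16 h at 37 C. CellTiter-Glo was then added, and luminescence was read after 30 min at room temperature to gauge cytotoxicity.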

[4] = qHTS assay for small molecule disruptors of the mitochondrial membrane potential - cell viability (AID 720634; calls by dose curve;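 also: human HepG2 liver cancer cells; series mostly up to about 83 µM; nearly all actives have a fitted effect of over 20% in size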)
Method in brief: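 Human hepatoma HepG2 cells were treated for 1 hr with test chemicals, then given m-MPI dye and CellTiter-Glo. Cell viability reflects luminescence proportional to cellular ATP.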

[5] = qHTS assay for small molecule disruptors of the mitochondrial membrane potential (AID 720635)
Method in brief: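 HepG2 cells (2,000/well) attached overnight at 37C, then took compound for 1 hr at 37C, 5% CO2. Mito-MPS dye was added for 30 min; fluorescence was read at 490/535 nm (monomers) and 540/590 nm (aggregates).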

[6] = qHTS assay to test for compound auto fluorescence at 590 nm (red) in HepG2 cells (AID 720674)
Method in brief: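 Intrinsic compound fluorescence in the red window (Ex/Em 540/590 nm) is measured in attached HepG2 cells exposed for 1 hr, DMSO vehicle as baseline, benchmarked to Rose Bengal sodium.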

[7] = qHTS assay to test for compound auto fluorescence at 535 nm (green) in HepG2 cells (AID 720675)
[8] = qHTS assay to test for compound auto fluorescence at 460 nm (blue) in HEK293 cells (AID 720678)
Method in brief: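 Cells were seeded and left to adhere for 4-5 hr at 37C. Compounds were then pin-transferred. After an overnight incubation at 37C under 5% CO2, intrinsic fluorescence at 405/460 nm was measured and referenced to triamterene.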

[9] = qHTS assay to test for compound auto fluorescence at 590 nm (red) in HEK293 cells (AID 720679)
Method in brief: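 Each well held 2,000 HEK293 cells in medium containing 10% dialyzed FBS. Following 4-5 hr attachment at 37C, 23 nL test compound or DMSO was added; plates sat overnight, and red fluorescence (540/590nm) was recorded.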

[10] = qHTS assay to test for compound auto fluorescence at 535 nm (green) in HEK293 cells (AID 720680)
[11] = qHTS assay to test for compound auto fluorescence at 460 nm (blue) in HEK293 cell free culture (AID 720681)
Method in brief: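 Test compounds were pinned into cell-free culture medium (DMEM with 10% FBS) and fluorescence was read directly at Ex/Em 405/460 nm. Signals were expressed as fluorescence equivalents of triamterene, with DMSO vehicle as control.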

[12] = qHTS assay to test for compound auto fluorescence at 535 nm (green) in HEK293 cell free culture (AID 720682)
Method in brief: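 Green-label autofluorescence (485 nm excitation, 535 nm emission) measured on compound added to cell-free culture medium (DMEM, 10% FBS). Output is expressed relative to fluorescein.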

[13] = qHTS assay to test for compound auto fluorescence at 590 nm (red) in HEK293 cell free culture (AID 720683)
Method in brief: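 Tox21 10K library compounds were pinned into cell-free DMEM with 10% FBS and fluorescence was read at excitation 540 nm. Activity is expressed as Rose Bengal sodium equivalency.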

[14] = qHTS assay to test for compound auto fluorescence at 590 nm (red) in HepG2 cell free culture (AID 720684)
Method in brief: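 Measured in medium alone (MEM containing 10% FBS) following pintool addition of compound; emission at 590 nm with 540 nm excitation, referenced to Rose Bengal sodium.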

[15] = qHTS assay to test for compound auto fluorescence at 460 nm (blue) in HepG2 cell free culture (AID 720685)
Method in brief: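 Compound (23 nL) or DMSO pinned into cell-free MEM with 10% FBS; blue fluorescence read at 405/460 nm excitation/emission, expressed as auto-fluorescence equivalency to triamterene.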

[16] = qHTS assay to test for compound auto fluorescence at 535 nm (green) in HepG2 cell free culture (AID 720686)
[17] = qHTS assay to test for compound auto fluorescence at 460 nm (blue) in HepG2 cells (AID 720687)
Method in brief: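 Cells (2,000/well in MEM with 10% FBS) attached overnight at 37 C, then were exposed to compound or DMSO for 1 hr at 37 C, 5% CO2. Fluorescence read at Ex/Em 405/460 nm, expressed as triamterene-equivalent signal.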

[18] = qHTS assay for small molecules that induce genotoxicity in human embryonic kidney cells expressing luciferase-tagged ATAD5 - cell viability (AID 651634; calls by dose curve; also: nearly all actives have a fitted effect of over 25% in size)
Method in brief: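 Live-cell protease activity (CellTiter-Fluor, fluorescence) indicates viability. HEK293T cells with luciferase-tagged ATAD5; 15.5 hr compound treatment at 37C.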

[19] = biological target: Glucocorticoid receptor (Homo sapiens) (UniProt P04150); assay: qHTS assay to identify small molecule agonists of the glucocorticoid receptor (GR) signaling pathway (AID 720691; active = well fitted activation curve with a large enough effect in the signal ratio in the repeat runs, not every such curve was filed as active; the % refers to the signal ratio)
Chain of Glucocorticoid receptor (Homo sapiens) (P04150 whole entry, looked up): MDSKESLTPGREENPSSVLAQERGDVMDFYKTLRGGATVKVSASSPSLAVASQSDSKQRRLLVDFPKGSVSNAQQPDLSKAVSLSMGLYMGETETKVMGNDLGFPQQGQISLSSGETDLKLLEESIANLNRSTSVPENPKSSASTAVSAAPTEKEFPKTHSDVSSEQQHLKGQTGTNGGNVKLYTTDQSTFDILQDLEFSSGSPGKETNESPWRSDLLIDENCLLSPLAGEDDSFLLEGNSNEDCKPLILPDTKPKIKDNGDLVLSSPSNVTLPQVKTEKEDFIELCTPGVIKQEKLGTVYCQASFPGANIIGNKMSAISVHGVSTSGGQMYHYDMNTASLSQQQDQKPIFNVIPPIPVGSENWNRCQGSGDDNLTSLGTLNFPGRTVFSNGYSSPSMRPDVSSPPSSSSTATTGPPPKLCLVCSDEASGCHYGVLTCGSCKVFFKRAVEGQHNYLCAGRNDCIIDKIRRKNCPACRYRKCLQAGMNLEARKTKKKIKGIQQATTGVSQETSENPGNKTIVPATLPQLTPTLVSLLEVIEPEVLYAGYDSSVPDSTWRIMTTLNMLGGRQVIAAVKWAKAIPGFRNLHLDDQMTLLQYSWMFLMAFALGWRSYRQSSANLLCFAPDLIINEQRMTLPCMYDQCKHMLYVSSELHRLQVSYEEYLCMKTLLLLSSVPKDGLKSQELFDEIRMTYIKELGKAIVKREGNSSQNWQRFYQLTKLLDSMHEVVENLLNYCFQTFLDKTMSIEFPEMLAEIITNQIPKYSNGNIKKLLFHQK
Method in brief: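 Beta-lactamase reporter activity, read as fluorescence intensity, was measured in GR-bla HeLa cells exposed to compounds for 18 h at 37 C and then loaded with LiveBLAzer B/G FRET substrate for 2 h at room temperature.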

[20] = biological target: Glucocorticoid receptor (Homo sapiens) (UniProt P04150); assay: qHTS assay to identify small molecule antagonists of the glucocorticoid receptor (GR) signaling pathway (AID 720692; active = well fitted inhibition curve with a large enough effect in the signal ratio in the repeat runs, not every such curve was filed as active; the % refers to the signal ratio)
Method in brief: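 Fluorescence from cleaved LiveBLAzer B/G FRET substrate reports GRE-driven beta-lactamase in HeLa cells; compounds are tested against 5 nM dexamethasone (final) over 18 h at 37 C, substrate incubation 2 h at room temperature.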
% is scaled to controls: 0 for no effect and ±100 for the full control effect.

CCC(O)C(C)(C)C (configuration not stated)
inactive: outcome [1] | outcome [2] | outcome [3] | outcome [4] | Potency [5] | outcome [6] | outcome [7] | outcome [8] | outcome [9] | outcome [10] | outcome [11] | outcome [12] | outcome [13] | outcome [14] | outcome [15] | outcome [16] | outcome [17]

CC(C)CCCC(C)CC=O (configuration not stated)
inactive: outcome [1] | outcome [2] | outcome [3] | Potency [18] | outcome [6] | outcome [7] | outcome [8] | outcome [9] | outcome [10] | outcome [11] | outcome [12] | outcome [13] | outcome [14] | outcome [15] | outcome [16] | outcome [17]

C1=CCC(c2ccccc2)CC1 (configuration not stated)
inactive: outcome [2] | outcome [3] | Potency [18] | outcome [4] | Potency [5] | outcome [6] | outcome [7] | outcome [8] | outcome [9] | outcome [10] | outcome [11] | outcome [12] | outcome [13] | outcome [14] | outcome [15] | outcome [16] | outcome [17]

CO[Si](CCCS)(OC)OC
inactive: outcome [1] | outcome [2] | outcome [3] | outcome [4] | Potency [5] | outcome [6] | outcome [7] | outcome [8] | outcome [9] | outcome [10] | outcome [11] | outcome [12] | outcome [13] | outcome [14] | outcome [15] | outcome [16] | outcome [17] | Potency [19] | outcome [20]

CCCCCC(=O)OCC
inactive: outcome [1] | outcome [2] | outcome [3] | Potency [18] | outcome [6] | outcome [7] | outcome [8] | outcome [9] | outcome [10] | outcome [11] | outcome [12] | outcome [13] | outcome [14] | outcome [15] | outcome [16] | outcome [17] | Potency [19]

CCCCCCCC/C=C\CCCCCCCC(=O)OC[C@@H](O)[C@H]1OC[C@H](O)[C@H]1O
inactive: outcome [1] | outcome [2] | outcome [3] | Potency [5] | outcome [6] | outcome [7] | outcome [8] | outcome [9] | outcome [10] | outcome [11] | outcome [12] | outcome [13] | outcome [14] | outcome [15] | outcome [16] | outcome [17] | outcome [20]

NC(=O)NC(=O)Cc1ccccc1
inactive: outcome [1] | outcome [2] | outcome [3] | Potency [5] | outcome [6] | outcome [7] | outcome [8] | outcome [9] | outcome [10] | outcome [11] | outcome [12] | outcome [13] | outcome [14] | outcome [15] | outcome [16] | outcome [17] | Potency [19] | outcome [20]

CCCOC(=O)CCCCC(=O)OCCC
inactive: outcome [1] | outcome [2] | outcome [3] | Potency [18] | outcome [6] | outcome [7] | outcome [8] | outcome [9] | outcome [10] | outcome [11] | outcome [12] | outcome [13] | outcome [14] | outcome [15] | outcome [16] | outcome [17] | Potency [19] | outcome [20]

CCOC(=O)CCCCCCCCC(=O)OCC
inactive: outcome [1] | outcome [2] | outcome [3] | Potency [18] | outcome [6] | outcome [7] | outcome [8] | outcome [9] | outcome [11] | outcome [12] | outcome [13] | outcome [14] | outcome [15] | outcome [16] | outcome [17]

CCNC(=O)/C=C/c1cccc(Br)c1
inactive: outcome [1] | outcome [2] | outcome [3] | Potency [18] | outcome [6] | outcome [7] | outcome [8] | outcome [9] | outcome [10] | outcome [11] | outcome [12] | outcome [13] | outcome [14] | outcome [15] | outcome [16] | outcome [17] | Potency [19]

O=C(O)/C=C/c1ccccc1
inactive: outcome [2] | outcome [3] | Potency [18] | outcome [4] | Potency [5] | outcome [6] | outcome [7] | outcome [8] | outcome [9] | outcome [11] | outcome [12] | outcome [13] | outcome [14] | outcome [15] | outcome [16] | outcome [17] | outcome [20]

CCCOCCOCCOCCO
inactive: outcome [2] | outcome [3] | Potency [18] | outcome [4] | outcome [6] | outcome [7] | outcome [8] | outcome [9] | outcome [10] | outcome [11] | outcome [12] | outcome [13] | outcome [14] | outcome [15] | outcome [16] | outcome [17]

Nc1ccc(S(=O)(=O)NC(=O)c2ccccc2)cc1
inactive: outcome [2] | outcome [3] | Potency [18] | outcome [4] | Potency [5] | fluorescence, relative to Rose Bengal [6] 0.536% [at 18.6 µM] | fluorescence, % of fluorescein control [7] -0.394% [at 18.6 µM] | fluorescence, % of triamterene [8] -0.236% [at 18.6 µM] | fluorescence, % of fluorescent control [9] -0.801% [at 18.6 µM] | fluorescence, % of fluorescein [10] -0.0049% [at 18.6 µM] | fluorescence, % of fluorescent control [11] -0.0169% [at 18.6 µM] | activity change [12] 0.0575% [at 18.6 µM] | fluorescence, % of fluorescent control [13] -0.201% [at 18.6 µM] | fluorescence, % of Rose Bengal [14] -0.0804% [at 18.6 µM] | fluorescence, % of fluorescent control [15] -0.0907% [at 18.6 µM] | fluorescence, % of fluorescein control [16] -0.0092% [at 18.6 µM] | fluorescence, % of fluorescent control [17] -0.0228% [at 18.6 µM] | Potency [19] | outcome [20]

CCOC(=O)CC#N
inactive: outcome [2] | outcome [3] | Potency [18] | outcome [4] | Potency [5] | outcome [6] | outcome [7] | outcome [8] | outcome [9] | outcome [10] | outcome [11] | outcome [12] | outcome [13] | outcome [14] | outcome [15] | outcome [16] | outcome [17] | Potency [19] | outcome [20]

From PubChem BioAssay (Tox21)
